Assay results: ChEMBL document CHEMBL3988442, “University of Dundee, Small-Polar-MMV Screening Library” (2021)

Biological target: T1, Aspartate--tRNA(Asp/Asn) ligase (Mycobacterium tuberculosis (strain ATCC 25618 / H37Rv)) (UniProt P9WFW3)
T1 sequence (whole entry): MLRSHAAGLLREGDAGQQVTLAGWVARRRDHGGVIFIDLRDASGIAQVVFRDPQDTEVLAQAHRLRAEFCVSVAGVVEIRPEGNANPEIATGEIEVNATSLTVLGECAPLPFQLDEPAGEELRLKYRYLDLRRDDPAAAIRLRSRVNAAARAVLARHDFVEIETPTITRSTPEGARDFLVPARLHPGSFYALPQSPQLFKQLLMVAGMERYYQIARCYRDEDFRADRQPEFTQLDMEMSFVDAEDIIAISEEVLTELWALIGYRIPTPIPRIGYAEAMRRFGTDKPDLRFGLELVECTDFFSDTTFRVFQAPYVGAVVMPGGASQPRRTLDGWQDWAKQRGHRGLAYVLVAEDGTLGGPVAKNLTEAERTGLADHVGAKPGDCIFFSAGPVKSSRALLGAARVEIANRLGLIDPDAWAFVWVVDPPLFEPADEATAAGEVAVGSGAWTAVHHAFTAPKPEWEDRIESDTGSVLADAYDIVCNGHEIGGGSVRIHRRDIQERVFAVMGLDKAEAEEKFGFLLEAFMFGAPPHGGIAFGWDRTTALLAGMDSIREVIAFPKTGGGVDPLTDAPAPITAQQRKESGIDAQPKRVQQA
Assay: Assay for Asp RNA synthetase-1 from Mycobacterium tuberculosis
Format: functional
Set-up: scale not given: in the data most compounds retested in dose-response had high values
Settings: 30 µM

In order of falling Percent Effect:
1. O=S(=O)(Cc1ccccc1)N1CCCn2cnc(CN3CCCC3)c2C1  16%
2. Cc1nc(N2CCCC2)nc2c1CCN(Cc1ccco1)CC2  8.76%
3. Cc1cccc(-c2ccc(C(=O)NCC3CCOC3)c(=O)[nH]2)c1 (stereo not given)  7.65%
4. CC(C(=O)N1CCC(Nc2cccnn2)CC1)n1ccnc1 (stereo not given)  7.4%
5. CCC(C)NC(=O)Cc1c(C)nc2c(c1C)c(=O)[nH]n2C (stereo not given)  5.44%
6. c1nc2n(n1)CC(NCc1nc(-c3ccsc3)no1)CC2 (stereo not given)  4.69%
7. CC(=O)c1ccc(OCC(=O)NC(C)CCc2ccco2)cc1 (stereo not given)  4.56%
8. CCCc1cc(=O)n(CC(N)=O)c(-n2nc(C)cc2C)n1  3.6%
9. O=C(CCCNc1ncccn1)N1CCCC(n2cccn2)C1 (stereo not given)  3.16%
10. CCn1cc(NC(=O)C2CCN(CCOC(C)C)CC2)cn1  2.5%
11. Cc1nc(C)n(CC2CN(c3ccc(C#N)cn3)CCO2)n1 (stereo not given)  2.39%
12. COc1ccc(CNC(=O)CNc2cc3c(cc2Cl)OCCCO3)cc1  2.02%
13. COCC(c1cccc(C(F)(F)F)c1)N(C)C(=O)c1cc(C)n[nH]1 (stereo not given)  1.86%
14. Cc1cn2c(n1)CCC(NC(=O)c1nc(C)ncc1Cl)C2 (stereo not given)  1.79%
15. Cc1n[nH]c(C)c1C1CCCN1C(=O)NCC(=O)NC(C)(C)C (stereo not given)  1.47%
16. N#Cc1ccc(OCCN2CCc3c(ncn3C3CC3)C2)cc1  1.24%
17. CCn1c(=O)nc2n1C(=O)N(c1cccc(Cl)c1)C2  0.929%
18. COCCN1C[C@@H]2CCCO[C@@H]2[C@H](N(C)Cc2ccco2)C1  0.0735%
19. c1cncc(COCc2nnc3n2CCN(Cc2ccoc2)C3)c1  -0.0297%
20. CC(C)CNC(=O)[C@H]1CCS(=O)(=O)[C@@H]2CN(Cc3ccc(Cl)cc3)C[C@H]12  -0.0704%
21. Cc1ccc(NC(=O)N2CCC(NC(=O)c3ccc(C)o3)CC2)cc1  -0.605%
22. CC(C)c1cc(NC(=O)CN2CCCC2Cn2cccn2)on1 (stereo not given)  -1.29%
23. NC(=O)C(CNC(=O)Cc1ccc(F)cc1)Cc1ccc(F)cc1 (stereo not given)  -1.56%
24. Cc1ccc(CN(Cc2c[nH]cn2)C2CC(C)(C)NC(C)(C)C2)o1  -1.68%
25. Cc1cccc(CN(Cc2ccc(C)o2)C2CC(C)(C)NC(C)(C)C2)n1  -1.8%
26. Cc1cc(C)n(CC2CCCN2C(=O)c2c[nH]c3ncccc23)n1 (stereo not given)  -1.92%
27. CCc1nc(CN2CCCC(NCc3ccc(C(N)=O)cc3)C2)no1 (stereo not given)  -2.68%
28. O=C(NCCc1cccnc1)N1CCCC1c1ccsc1 (stereo not given)  -2.72%
29. Cc1ccc(NC2CCN(C(=O)c3ccsc3)CC2)nn1  -2.79%
30. CCOc1nc2cccnc2n(CC(=O)NCCOC)c1=O  -2.81%
31. O=C(NCCNc1cnccn1)N1CCCC1  -2.84%
32. O=C(CCOc1cccc(F)c1)N1CCCC(n2cncn2)C1 (stereo not given)  -2.92%
33. CCNC(=O)[C@@H]1C[C@@H](NC(=O)c2cccnc2O)CN1Cc1ccsc1  -2.94%
34. O=C(c1cccs1)N1C[C@H]2CC[C@@]3(N=C(c4ccccc4)NC3=O)[C@H]2C1  -3.42%
35. CC(NCc1ccc(Cl)o1)c1nnc2n1CCCC2 (stereo not given)  -3.67%
36. CN(C)C(=O)COC1COC2(CCN(S(C)(=O)=O)CC2)C1 (stereo not given)  -4.11%
37. COc1ccc(F)cc1S(=O)(=O)NCC(c1cccn1C)N(C)C (stereo not given)  -5.43%
38. CC(C)Oc1ccccc1CNC(=O)N1CCC(n2cncn2)CC1  -5.72%
39. CCOc1ccc(C(=O)NS(=O)(=O)c2cncc(Br)c2)cc1OC  -5.81%
40. CCCNC(=O)CNc1cc(C#N)ccc1OCC  -8.31%
